Bioassay records deposited in PubChem by several laboratories.
Shown are actives, neighbours in structure and some others; about 2.2% of the full set was active somewhere.
Hsp70 act = Hsp70 transcriptional activators, primary screen, cell-based, HeLa, Hsp70 promoter luciferase, luminescence, 10 µM | HeLa Hsp70 promoter luciferase reporter; scaled: vehicle 0, proteasome-inhibitor control 100% | activation, % at 10 µM | hit rate 0.04% among 200,000;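 active = activation above the mean across all tested compounds plus 3 SD, cutoff set per campaign, cut at about 5.5% in these data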
GAA850 FXN act = FXN promoter activators, primary screen, cell-based, luciferase luminescence, HEK293 lucGAA850; HEK293 lucGAA850 FXN promoter luciferase reporter, 24 h; percent of 10 µM SAHA response; activation, % at 6 µM; hit rate 0.56% among 360,000;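 active = activation above the average of all compounds screened plus 3 SD, cutoff fixed separately per campaign, cut at about 7.5% in these data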
HIF activator = HIF pathway transcriptional activators, primary screen, cell-based, U2OS HRE-luciferase, luminescence | U2OS HRE-luciferase reporter; normalized: DMSO 0%, desferrioxamine 100% | activation, % at 7.5 µM (by protocol) | hit rate 0.32% among 300,000;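 active = mean activation of at least 10% of the iron chelator positive control signal, with at least half of replicates also reaching 10%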
GalR3 antag = GalR3 antagonists in HEK293 cells, primary screen, cell-based, fluorescence readout | HEK293 GalR3-CNG cAMP membrane potential fluorescence; galR3 body fused to GalR1 C-terminus | inhibition, % at 3 µM | Galanin receptor type 3 (Homo sapiens), O60755 | AID 651719, 2012 | hit rate 0.44% among 360,000;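 active = inhibition above the screen-wide average plus 3 SD, cut at about 13% in these data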;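 also: forskolin and galanin both at EC90 stimulate the cells; cAMP rise reported by CNG channel membrane potential dye signal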
Target sequence (O60755 1-299 limits assumed): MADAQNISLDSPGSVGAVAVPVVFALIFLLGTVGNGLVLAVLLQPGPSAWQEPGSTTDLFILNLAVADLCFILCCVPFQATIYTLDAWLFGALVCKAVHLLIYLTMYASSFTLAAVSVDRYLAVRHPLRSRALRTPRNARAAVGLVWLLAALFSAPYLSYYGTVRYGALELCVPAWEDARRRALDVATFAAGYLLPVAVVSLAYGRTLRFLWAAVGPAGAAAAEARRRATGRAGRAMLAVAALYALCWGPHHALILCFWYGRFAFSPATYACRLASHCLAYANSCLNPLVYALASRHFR
SMARCA2 activ = SMARCA2 (BRM) function activators, primary screen, cell-based, luminescence, high throughput; MG213 cells, MMTV-luciferase reporter, dexamethasone, overnight; activation, % at 9.1 µM; hit rate 1% among 370,000; in the data active = activation above about 7.8%
SMARCA2 conf = SMARCA2 (BRM) function activators, confirmation, cell-based, luminescence, triplicate; shares compounds with SMARCA2 activ; MG213 cells, MMTV-luciferase with dexamethasone, overnight; MG213 cells expressing E1A, Rb sequestered; DMSO wells 0%, reference activator 100%; activation, % at 9.1 µM; hit rate 30% among 3,500; AID 652260, 2013;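 active = activation above its plate's cutoff, the mean activation of tested wells plus 3 SD, cut at about 7.9% in these data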
GAL4-VP16 Luc = GAL4-VP16 luciferase reporter activation, counter-screen for SMARCA2 (BRM) activator project, cell-based, pG5luc, luminescence, high throughput | shares compounds with SMARCA2 activ | HEK293 GAL4-VP16 pG5luc reporter; scaled: DMSO wells 0%, SAHA wells 100% | activation, % at 9.1 µM | hit rate 41% among 3,500;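 active = activation above the solvent-only control well mean plus 3 SD, averaged across control plates, cut at about 5.2% in these data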
Large screens that a line does not name were inactive (follow-up assays come after a bar, where shown).

O=C1CCc2cc(S(=O)(=O)N3CCN(c4ccccc4Cl)CC3)ccc2N1	none (no result: Hsp70 act, GAA850 FXN act, HIF activator, GalR3 antag)
Cc1ccc(C2(C)NC(=O)N(CC(=O)c3ccc4c(c3)OCCO4)C2=O)cc1 (stereo not given)	none (no result: Hsp70 act, HIF activator)
COc1ccccc1/C=N/NC(=O)C(=O)N1CCN(c2ccccc2OC)CC1	SMARCA2 activ 10.1 | SMARCA2 conf inactive | GAL4-VP16 Luc inactive
CC(=O)Nc1ccc(Nc2ncnc3c2cnn3-c2ccccc2)cc1	none
Cc1ccccc1C1NS(=O)(=O)N=C1N (stereo not given)	SMARCA2 activ 8.0 | SMARCA2 conf inactive | GAL4-VP16 Luc inactive
Cc1ccc(Nc2nc(N)nc(CN3CCN(Cc4ccc5c(c4)OCO5)CC3)n2)cc1Cl	none
Cc1ccc2cc(NC(=O)c3cccc(F)c3)ccc2n1	SMARCA2 activ 8.1 (no result: Hsp70 act) | SMARCA2 conf 19 | GAL4-VP16 Luc inactive
Cc1ccc2nc3c(cc(C(=O)NCc4ccco4)c(=N)n3C3CCCC3)c(=O)n2c1	SMARCA2 activ 9.1 (no result: Hsp70 act) | SMARCA2 conf 15 | GAL4-VP16 Luc inactive
COc1ccc(-c2n[nH]c(=S)n2-c2cc(OC)ccc2OC)cc1	none (no result: Hsp70 act)
O=C(c1cc(COc2ccc(F)cc2F)on1)N1C[C@H]2CC[C@H]1C2	none (no result: Hsp70 act)
Cc1ccc(-c2cc(C(=O)NN=Cc3sccc3C)[nH]n2)cc1C	none (no result: Hsp70 act, GAA850 FXN act, HIF activator, GalR3 antag)
Cc1cc(NC(=O)CSc2nc3c(sc4ccccc43)c(=O)n2CCc2ccccc2)n[nH]1	none
O=[N+]([O-])c1cnc(Sc2ccncn2)s1	SMARCA2 activ 11.7 (no result: Hsp70 act) | SMARCA2 conf inactive | GAL4-VP16 Luc 5.5
c1ccc(CSc2ccc(-c3ccco3)nn2)cc1	SMARCA2 activ 10 | SMARCA2 conf 8.3 | GAL4-VP16 Luc 8.5
O=C(Nc1cc2c(oc1=O)CCCC2=O)c1ccc(Cl)cc1	SMARCA2 activ 9.4 | SMARCA2 conf inactive | GAL4-VP16 Luc inactive
CNc1ccccc(-c2ccc3ccccc3n2)c1=O	SMARCA2 activ 14.6 | SMARCA2 conf inactive | GAL4-VP16 Luc 5.2
COC(=O)CN1CCN(C(=O)c2csc3ccccc23)CC1	none (no result: Hsp70 act, GAA850 FXN act, HIF activator, GalR3 antag)
O=C(CCNC(=O)c1ccc([N+](=O)[O-])cc1)NCc1cccs1	none (no result: Hsp70 act, HIF activator)
COc1ccc(CCN2CC(C(=O)N(C)Cc3ccccc3OC)CCC2=O)cc1 (stereo not given)	SMARCA2 activ 8.6 (no result: Hsp70 act) | SMARCA2 conf inactive | GAL4-VP16 Luc inactive
COC(=O)[C@]12C[C@H](CC(=O)NCc3ccc(C)o3)C(=O)N(Cc3ccco3)C1=C[C@H](C1CCCC1)O[C@@H]2C	none (no result: Hsp70 act, GAA850 FXN act, HIF activator, GalR3 antag)
Cc1ccc(-c2cc(-c3nnc(SCC(=O)Nc4ccc(OCc5ccccc5)cc4)n3N)[nH]n2)cc1	none (no result: Hsp70 act, GAA850 FXN act, HIF activator, GalR3 antag)
Cc1ccc(SCc2cn3c(C)csc3n2)cc1	SMARCA2 activ 10 (no result: HIF activator) | SMARCA2 conf inactive | GAL4-VP16 Luc 8.8
OCC1(Cc2cccc(F)c2)CCN(Cc2cccc3nccnc23)CC1	none
O=C(O)COc1ccccc1C=NNC(=O)Cc1cc(=O)[nH][nH]1	none (no result: Hsp70 act, GAA850 FXN act, HIF activator, GalR3 antag)
COc1cccc(CNC(=O)[C@@H]2CCCN2C(=O)[C@@H]2CCCN2S(=O)(=O)c2ccc(OC)c(C)c2)c1	SMARCA2 activ 9.1 (no result: Hsp70 act, GAA850 FXN act, HIF activator) | SMARCA2 conf inactive | GAL4-VP16 Luc inactive
CC(C)CCN(C(=O)c1ccccn1)c1c(N)n(Cc2ccccc2)c(=O)[nH]c1=O	SMARCA2 activ 8.3 (no result: Hsp70 act, HIF activator) | SMARCA2 conf inactive | GAL4-VP16 Luc inactive
Cc1cc(NS(=O)(=O)c2ccc(NC(=O)CSc3nnc(-c4ccncc4)n3Cc3ccco3)cc2)nc(C)n1	none (no result: Hsp70 act, GAA850 FXN act, HIF activator, GalR3 antag)
CCN(CC)C(=O)CC[C@H]1CC[C@]2(CCCN(C(=O)C(C)(C)C)C2)O1	none (no result: Hsp70 act, GAA850 FXN act, HIF activator, GalR3 antag)
CC(O)CN=c1cc(-c2ccccc2)oc2ccc(Cl)cc12 (stereo not given)	SMARCA2 activ 8.4 | SMARCA2 conf 18 | GAL4-VP16 Luc 13
CCCn1nc(C(=O)N2CCN(c3ccccn3)CC2)c2ccccc2c1=O	SMARCA2 activ 8.1 (no result: Hsp70 act, HIF activator) | SMARCA2 conf inactive | GAL4-VP16 Luc inactive
CCc1ccc(/C=C2\Oc3ccc(C(=O)OC)cc3C2=O)cc1	SMARCA2 activ 10 | SMARCA2 conf inactive | GAL4-VP16 Luc 6.5
C=CCNC(=O)Nc1ccc2c(c1)[C@]1(CC(=O)N(CC(C)C)C1c1ccccc1)C(=O)N2C (stereo not given in full)	none (no result: Hsp70 act, GAA850 FXN act, HIF activator, GalR3 antag)
CCN(CC)c1ccc(/C=N/NC(=O)Nc2ccccc2)cc1	SMARCA2 activ 11 | SMARCA2 conf 11 | GAL4-VP16 Luc 11
CCCCNS(=O)(=O)CC1NCc2ccc(C)cc21 (stereo not given)	none (no result: Hsp70 act, GAA850 FXN act, HIF activator, GalR3 antag)
Cc1ccc(Cl)cc1NC(=O)NCc1cccnc1	none (no result: Hsp70 act)
COC(=O)[C@]12C[C@H](CC(=O)NCc3cccc(C(F)(F)F)c3)C(=O)N(Cc3cccc4ccccc34)C1=C[C@H](C(C)(C)C)O[C@@H]2C	none (no result: Hsp70 act, GAA850 FXN act, HIF activator, GalR3 antag)
O=C1c2nc3cc(-c4ccco4)[nH]n3c(=O)c2CN1C1CCCCC1	SMARCA2 activ 11 (no result: Hsp70 act) | SMARCA2 conf inactive | GAL4-VP16 Luc inactive
CCOC(=O)C1CCN(C(=O)c2cc3c(ccc4ccccc43)o2)CC1	SMARCA2 activ 9.0 (no result: Hsp70 act) | SMARCA2 conf 11 | GAL4-VP16 Luc 7.3
CC1(C)C(=O)NCCN1C(=O)CC1C(=O)NCCN1CC(c1ccccc1)c1ccccc1 (stereo not given)	none
CCCN(CCC)C(=O)C1CCCN(S(=O)(=O)c2ccc3c(c2)oc(=O)n3C)C1 (stereo not given)	SMARCA2 activ 10 (no result: Hsp70 act) | SMARCA2 conf inactive | GAL4-VP16 Luc inactive
COc1cccc(C2N=C(c3ccccc3C)NO2)c1OC (stereo not given)	SMARCA2 activ 8.0 (no result: Hsp70 act) | SMARCA2 conf inactive | GAL4-VP16 Luc inactive
O=C(CCn1c(=O)oc2ccccc21)Nc1ccccc1	SMARCA2 activ 9.0 | SMARCA2 conf inactive | GAL4-VP16 Luc inactive
O=c1cc(-c2ccccc2)oc2cc(O)c(O)c(O)c12	SMARCA2 activ 8.3 (no result: Hsp70 act, HIF activator) | SMARCA2 conf 9.4 | GAL4-VP16 Luc 13
Cc1ccc2nc(-c3ccc(NC(=O)CSCC(=O)O)cc3)sc2c1	SMARCA2 activ 16 (no result: Hsp70 act) | SMARCA2 conf inactive | GAL4-VP16 Luc 20
Cc1ccc(CNC(=O)CSc2nc3ccsc3c(=O)n2Cc2ccccn2)cc1	none
O=S(=O)(CC1NCc2ccccc21)NCc1ccc(F)cc1 (stereo not given)	none (no result: Hsp70 act, GAA850 FXN act, HIF activator, GalR3 antag)
COc1cccc2cc(-c3nc(-c4cccs4)cs3)c(=O)oc12	SMARCA2 activ 8.6 | SMARCA2 conf inactive | GAL4-VP16 Luc 11
COc1ccc(C2=Nn3c(nnc3-c3cccnc3)SC2)cc1	SMARCA2 activ 9.7 | SMARCA2 conf inactive | GAL4-VP16 Luc inactive
COc1ccc(/C=N/NC(=O)OC(C)(C)C)cc1OC	SMARCA2 activ 8.4 | SMARCA2 conf inactive | GAL4-VP16 Luc inactive
C[C@H]1CCC/C=C/C(=O)c2c(cc(O)c(Cl)c2O)CC(=O)O1	none (no result: Hsp70 act, GAA850 FXN act, HIF activator, GalR3 antag)
